Measurements: the supplement of paper PMC10849652
About 8,800 targets were measured; listed, in parts, are those with a hit and a random draw of the rest. About 0.5% of all pairs of compound and target were hits.

Experiments:
Assay in all cases: log2 fold change, soluble protein after heating vs DMSO (PISA); higher = thermal stabilisation; K562 lysate, 10 uM; active = over 0.2 and 3.5 SD of the protein, either way, in both replicates (recomputed)
[1] = compound: CCCS(=O)(=O)Nc1ccc(F)c(C(=O)c2c[nH]c3ncc(-c4ccc(Cl)cc4)cc23)c1F [vemurafenib]
Outline: (§1)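 Quantification was by TMTpro 16plex LC-MS/MS with equalised channel sums, applied to the supernatant after 21,000xg for 90 min. Samples were crude K562 extract at 1 mg/mL protein in PBS pH 7.4 with 1 mM MgCl2, treated with 10 μM compound for 30 min, heated for 3 min across 48°C-58°C, pooled and brought to 0.5% NP-40 at 4°C. Values are log-two fold changes in thermal stability relative to solvent controls, from duplicates.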

[2] = compound: CCCS(=O)(=O)Nc1ccc(F)c(C(=O)c2c[nH]c3ncc(Cl)cc23)c1F
Outline: as §1

[3] = compound: CCN(CCCOc1ccc2c(Nc3cc(CC(=O)Nc4cccc(F)c4)[nH]n3)ncnc2c1)CCOP(=O)(O)O [barasertib]
Outline: as §1

[4] = compound: CC[C@@H]1C(=O)N(C)c2cnc(Nc3ccc(C(=O)NC4CCN(C)CC4)cc3OC)nc2N1C1CCCC1
Outline: as §1

[5] = compound: CC[C@@H]1C(=O)N(C)c2cnc(Nc3ccc(C(=O)N[C@H]4CC[C@H](N5CCN(CC6CC6)CC5)CC4)cc3OC)nc2N1C(C)C [volasertib]
Outline: as §1

[6] = compound: CCn1c(C(=O)N(C2CC2)C2CC2)cc2c3c(ncn3C)c(Nc3cc(C)n(C)n3)nc21
Outline: as §1

[7] = compound: CCn1cc(-c2ccnc3[nH]c(-c4cccc(CN(C)C)c4)cc23)c(-c2ccc(NC(=O)N(C)C)cc2)n1
Outline: as §1

[8] = compound: CN1CCC(CNc2ccc3ncc(-c4cccc(OC(F)(F)F)c4)n3n2)CC1
Outline: as §1

[9] = compound: CN1CCN(CCOc2cc(OC3CCOCC3)c3c(Nc4c(Cl)ccc5c4OCO5)ncnc3c2)CC1 [saracatinib]
Outline: as §1

[10] = compound: CN1CCN(c2nc(C3=C(c4c[nH]c5ccccc45)C(=O)NC3=O)c3ccccc3n2)CC1 [sotrastaurin]
Outline: as §1

Measured: log2 fold change

COL6A5 (UniProt A8TX70)
inactive: [1] 0.073 | [2] 0.041 | [3] 0.09 | [4] 0.078 | [5] -0.044 | [6] -0.055 | [8] 0.374 | [9] -0.048 | [10] -0.03
active: [7] -0.834

COG4 (UniProt Q9H9E3)
inactive: [1] 0.018 | [2] 0.047 | [3] 0.085 | [4] -0.048 | [5] -0.088 | [6] 0.024 | [7] 0.005 | [8] -0.125 | [9] 0.055 | [10] 0.05

CHEK1 (UniProt O14757)
inactive: [1] -0.02 | [2] 0.006 | [3] 0.015 | [4] -0.031 | [5] -0.012 | [6] -0.012 | [7] -0.008 | [8] -0.045 | [9] -0.004 | [10] -0.014

CNOT6L (UniProt Q96LI5)
active: [7] -0.422
inactive: [1] 0.035 | [2] -0.007 | [3] 0.065 | [4] -0.006 | [5] 0.006 | [6] 0.078 | [8] 0.107 | [9] 0.048 | [10] -0.019

COQ8A (UniProt Q8NI60)
inactive: [1] 0.036 | [2] -0.009 | [3] 0.134 | [4] 0.026 | [5] -0.026 | [6] -0.029 | [7] -0.214 | [10] 0.016
active: [8] 0.573 | [9] 0.697

DPY19L3 (UniProt Q6ZPD9)
inactive: [1] 0.258 | [2] 0.05 | [3] 0.071 | [4] 0.043 | [5] -0.007 | [10] 0.051

CHUK (UniProt O15111)
inactive: [1] 0.026 | [2] 0.001 | [3] 0.059 | [4] -0.095 | [5] -0.047 | [6] -0.045 | [7] 0.111 | [8] -0.097 | [9] 0.059 | [10] 0.017

DDAH1 (UniProt O94760)
Chain of UniProt O94760 (O94760 whole entry, looked up): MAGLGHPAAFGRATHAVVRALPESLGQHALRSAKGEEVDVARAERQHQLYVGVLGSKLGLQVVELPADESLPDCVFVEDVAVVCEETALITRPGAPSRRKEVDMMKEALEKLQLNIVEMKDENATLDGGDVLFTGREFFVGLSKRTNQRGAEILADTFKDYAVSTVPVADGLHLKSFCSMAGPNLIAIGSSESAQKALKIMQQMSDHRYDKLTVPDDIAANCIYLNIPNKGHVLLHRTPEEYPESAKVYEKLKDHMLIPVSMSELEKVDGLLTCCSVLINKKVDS
active: [9] -0.308
inactive: [1] 0.054 | [2] 0.071 | [4] 0.04 | [5] 0.068 | [6] 0.061 | [7] -0.068 | [8] -0.051 | [10] -0.022

CNIH4 (UniProt Q9P003)
Chain of UniProt Q9P003 (Q9P003 whole entry, looked up): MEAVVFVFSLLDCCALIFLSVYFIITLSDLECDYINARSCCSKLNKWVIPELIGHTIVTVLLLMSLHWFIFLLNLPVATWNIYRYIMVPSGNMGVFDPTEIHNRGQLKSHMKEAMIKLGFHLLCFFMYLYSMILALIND
inactive: [1] 0.217 | [2] 0.064 | [3] 0.585 | [4] 0.051 | [5] -0.077 | [6] -0.19 | [9] 0.021 | [10] 0.066

CXXC1 isoform 2 (UniProt Q9P0U4)
Chain of UniProt Q9P0U4 (Q9P0U4 whole entry, looked up): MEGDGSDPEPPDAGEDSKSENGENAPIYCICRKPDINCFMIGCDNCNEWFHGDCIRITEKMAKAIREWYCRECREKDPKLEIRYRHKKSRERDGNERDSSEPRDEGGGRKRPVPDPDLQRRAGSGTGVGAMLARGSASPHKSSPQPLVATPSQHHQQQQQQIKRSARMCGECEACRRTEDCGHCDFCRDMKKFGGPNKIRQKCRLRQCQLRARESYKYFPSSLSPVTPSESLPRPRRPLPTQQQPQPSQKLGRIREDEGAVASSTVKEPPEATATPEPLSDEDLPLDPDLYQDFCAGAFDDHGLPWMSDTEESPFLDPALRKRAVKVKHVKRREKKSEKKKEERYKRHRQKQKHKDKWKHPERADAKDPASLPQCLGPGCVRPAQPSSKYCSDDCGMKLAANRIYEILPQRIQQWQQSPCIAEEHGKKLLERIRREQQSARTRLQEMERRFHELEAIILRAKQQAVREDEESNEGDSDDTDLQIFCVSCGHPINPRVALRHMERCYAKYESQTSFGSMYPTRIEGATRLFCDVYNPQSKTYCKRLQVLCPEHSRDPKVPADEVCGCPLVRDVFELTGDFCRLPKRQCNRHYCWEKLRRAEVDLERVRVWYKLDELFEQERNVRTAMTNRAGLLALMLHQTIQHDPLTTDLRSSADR
inactive: [1] -0.029 | [2] -0.117 | [3] -0.02 | [4] -0.256 | [5] -0.027 | [6] 0.031 | [7] -0.072 | [8] 0.041 | [9] -0.066 | [10] -0.04

DENND1B (UniProt Q6P3S1)
inactive: [1] 0.128 | [2] -0.036 | [3] 0.01 | [5] -0.05 | [6] -0.134 | [7] 0.022 | [8] -0.024 | [9] -0.018 | [10] 0.04

CNNM2 (UniProt Q9H8M5)
inactive: [1] 0.025 | [2] 0.024 | [4] 0 | [5] -0.043 | [6] -0.091 | [7] -0.059 | [8] 0.036 | [9] -0.039 | [10] 0.091

CUL1 (UniProt Q13616)
inactive: [1] -0.008 | [2] 0.001 | [3] -0.011 | [4] 0.034 | [5] 0.029 | [6] 0.004 | [7] -0.013 | [8] 0.029 | [9] -0.023 | [10] -0.029

DCTN1 isoform 4 (UniProt Q14203)
inactive: [1] 0.07 | [2] 0.089 | [4] 0.139 | [5] -0.019 | [6] -0.28 | [7] 0.34 | [8] 0.121 | [9] 0.123 | [10] -0.027

DIAPH1 (UniProt H9KV28)
inactive: [1] 0.098 | [2] -0.01 | [3] 0.091 | [4] -0.049 | [5] -0.046 | [6] -0.046 | [7] -0.07 | [8] 0.153 | [10] -0.001

DMXL1 (UniProt Q9Y485)
Chain of UniProt Q9Y485 (Q9Y485 whole entry, looked up): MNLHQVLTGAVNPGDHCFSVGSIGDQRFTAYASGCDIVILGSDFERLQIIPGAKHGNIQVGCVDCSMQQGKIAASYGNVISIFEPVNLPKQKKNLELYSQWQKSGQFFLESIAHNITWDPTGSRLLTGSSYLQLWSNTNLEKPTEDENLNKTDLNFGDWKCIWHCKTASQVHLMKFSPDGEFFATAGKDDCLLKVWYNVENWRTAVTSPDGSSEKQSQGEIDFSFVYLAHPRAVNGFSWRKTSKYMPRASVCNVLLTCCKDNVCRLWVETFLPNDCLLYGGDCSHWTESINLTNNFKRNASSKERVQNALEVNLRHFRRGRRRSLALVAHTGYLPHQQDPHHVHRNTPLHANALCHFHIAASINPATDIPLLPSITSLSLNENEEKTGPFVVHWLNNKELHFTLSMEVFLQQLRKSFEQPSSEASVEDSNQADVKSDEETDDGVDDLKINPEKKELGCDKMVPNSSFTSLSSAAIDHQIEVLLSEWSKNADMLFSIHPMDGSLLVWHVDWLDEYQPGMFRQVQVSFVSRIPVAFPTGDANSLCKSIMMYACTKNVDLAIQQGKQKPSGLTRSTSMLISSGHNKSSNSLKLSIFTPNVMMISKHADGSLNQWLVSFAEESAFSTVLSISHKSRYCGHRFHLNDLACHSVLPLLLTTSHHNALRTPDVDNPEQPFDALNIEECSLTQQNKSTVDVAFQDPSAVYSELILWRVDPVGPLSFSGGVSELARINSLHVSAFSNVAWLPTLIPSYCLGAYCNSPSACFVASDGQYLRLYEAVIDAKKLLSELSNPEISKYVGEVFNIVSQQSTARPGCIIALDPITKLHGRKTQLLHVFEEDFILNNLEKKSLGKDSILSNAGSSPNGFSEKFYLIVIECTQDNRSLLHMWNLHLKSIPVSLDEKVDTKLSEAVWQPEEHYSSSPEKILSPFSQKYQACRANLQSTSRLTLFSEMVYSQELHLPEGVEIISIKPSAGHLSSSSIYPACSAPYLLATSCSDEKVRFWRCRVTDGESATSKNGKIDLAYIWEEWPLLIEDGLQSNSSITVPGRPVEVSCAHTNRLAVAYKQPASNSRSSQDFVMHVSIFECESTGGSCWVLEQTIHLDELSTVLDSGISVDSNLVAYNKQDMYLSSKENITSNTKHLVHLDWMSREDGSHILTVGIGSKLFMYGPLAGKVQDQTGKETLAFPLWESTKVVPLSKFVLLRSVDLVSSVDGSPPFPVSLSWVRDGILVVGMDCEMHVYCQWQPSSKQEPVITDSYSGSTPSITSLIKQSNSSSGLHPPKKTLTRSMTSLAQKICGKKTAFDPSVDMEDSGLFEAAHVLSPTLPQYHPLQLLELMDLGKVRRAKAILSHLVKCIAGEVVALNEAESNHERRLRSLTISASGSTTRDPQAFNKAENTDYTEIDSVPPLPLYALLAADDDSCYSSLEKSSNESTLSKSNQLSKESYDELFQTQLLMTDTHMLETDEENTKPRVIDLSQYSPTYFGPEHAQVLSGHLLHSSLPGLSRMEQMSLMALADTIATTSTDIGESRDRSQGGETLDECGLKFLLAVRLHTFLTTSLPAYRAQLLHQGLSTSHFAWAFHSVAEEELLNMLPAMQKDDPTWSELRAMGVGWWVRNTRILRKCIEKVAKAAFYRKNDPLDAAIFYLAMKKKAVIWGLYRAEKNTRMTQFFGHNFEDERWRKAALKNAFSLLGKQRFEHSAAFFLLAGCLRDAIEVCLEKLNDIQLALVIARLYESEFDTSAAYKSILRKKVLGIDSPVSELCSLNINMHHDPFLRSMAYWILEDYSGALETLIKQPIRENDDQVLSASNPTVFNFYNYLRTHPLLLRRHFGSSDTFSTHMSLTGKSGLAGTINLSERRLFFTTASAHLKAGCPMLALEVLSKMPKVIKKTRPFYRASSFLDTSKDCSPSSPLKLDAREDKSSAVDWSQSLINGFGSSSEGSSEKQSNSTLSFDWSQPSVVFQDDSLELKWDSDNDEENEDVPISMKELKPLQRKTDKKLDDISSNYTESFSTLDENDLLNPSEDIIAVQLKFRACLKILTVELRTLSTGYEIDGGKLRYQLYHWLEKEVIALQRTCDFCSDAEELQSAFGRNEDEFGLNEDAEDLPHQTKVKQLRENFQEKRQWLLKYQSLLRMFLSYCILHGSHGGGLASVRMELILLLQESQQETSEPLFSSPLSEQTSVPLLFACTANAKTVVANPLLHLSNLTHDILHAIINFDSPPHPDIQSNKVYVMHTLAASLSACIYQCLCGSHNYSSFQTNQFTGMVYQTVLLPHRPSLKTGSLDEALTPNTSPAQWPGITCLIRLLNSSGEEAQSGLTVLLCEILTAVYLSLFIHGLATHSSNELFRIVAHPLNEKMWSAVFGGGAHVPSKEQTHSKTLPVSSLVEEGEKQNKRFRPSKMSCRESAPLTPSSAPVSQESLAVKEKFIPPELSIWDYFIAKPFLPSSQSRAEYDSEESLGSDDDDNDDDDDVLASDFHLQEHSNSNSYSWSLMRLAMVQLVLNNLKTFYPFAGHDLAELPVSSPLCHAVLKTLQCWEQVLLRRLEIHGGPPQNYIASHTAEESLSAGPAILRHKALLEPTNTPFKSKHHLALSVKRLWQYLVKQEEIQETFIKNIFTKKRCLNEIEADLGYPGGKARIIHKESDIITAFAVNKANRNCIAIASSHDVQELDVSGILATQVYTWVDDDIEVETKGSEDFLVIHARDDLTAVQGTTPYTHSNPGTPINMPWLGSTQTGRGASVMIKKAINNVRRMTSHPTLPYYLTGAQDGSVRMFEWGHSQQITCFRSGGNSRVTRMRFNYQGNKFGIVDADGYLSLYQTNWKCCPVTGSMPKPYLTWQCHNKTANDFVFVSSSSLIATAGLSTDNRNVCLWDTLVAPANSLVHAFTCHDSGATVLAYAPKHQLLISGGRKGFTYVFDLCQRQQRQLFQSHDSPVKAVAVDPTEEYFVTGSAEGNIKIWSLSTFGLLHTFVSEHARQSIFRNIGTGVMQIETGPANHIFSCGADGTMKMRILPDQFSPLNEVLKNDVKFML
inactive: [1] 0.024 | [2] 0.028 | [3] -0.005 | [4] 0.015 | [5] -0.06 | [6] 0.026 | [7] -0.017 | [8] -0.004 | [9] 0.002 | [10] 0.023

CSNK1D (UniProt P48730)
inactive: [1] -0.04 | [2] -0.044 | [3] -0.092 | [5] -0.191 | [6] 0.025 | [8] 0.255 | [9] -0.039 | [10] 0.058

CORO7 (UniProt P57737)
Chain of UniProt P57737 (P57737 whole entry, looked up): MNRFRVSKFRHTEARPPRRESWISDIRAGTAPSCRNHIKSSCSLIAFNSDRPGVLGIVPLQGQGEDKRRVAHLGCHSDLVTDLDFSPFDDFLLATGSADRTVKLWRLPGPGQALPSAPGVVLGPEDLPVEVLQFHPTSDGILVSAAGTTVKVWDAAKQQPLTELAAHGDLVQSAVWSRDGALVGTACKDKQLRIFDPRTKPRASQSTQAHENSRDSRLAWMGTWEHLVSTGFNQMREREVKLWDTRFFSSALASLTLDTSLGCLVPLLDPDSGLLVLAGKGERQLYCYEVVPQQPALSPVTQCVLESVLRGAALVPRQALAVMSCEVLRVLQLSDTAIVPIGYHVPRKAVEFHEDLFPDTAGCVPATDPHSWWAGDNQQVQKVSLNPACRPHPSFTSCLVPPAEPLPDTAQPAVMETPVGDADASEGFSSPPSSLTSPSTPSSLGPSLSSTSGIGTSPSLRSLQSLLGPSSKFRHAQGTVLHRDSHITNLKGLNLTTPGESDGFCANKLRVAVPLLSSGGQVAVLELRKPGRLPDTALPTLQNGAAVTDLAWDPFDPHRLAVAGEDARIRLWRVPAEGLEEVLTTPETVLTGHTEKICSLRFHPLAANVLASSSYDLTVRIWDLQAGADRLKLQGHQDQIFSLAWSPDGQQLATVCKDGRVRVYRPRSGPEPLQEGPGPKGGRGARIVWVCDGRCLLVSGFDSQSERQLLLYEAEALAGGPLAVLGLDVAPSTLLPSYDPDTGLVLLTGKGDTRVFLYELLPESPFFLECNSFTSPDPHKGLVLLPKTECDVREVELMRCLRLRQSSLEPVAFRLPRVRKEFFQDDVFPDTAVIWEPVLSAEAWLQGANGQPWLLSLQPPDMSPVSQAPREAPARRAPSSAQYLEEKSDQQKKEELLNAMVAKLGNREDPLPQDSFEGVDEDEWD
inactive: [1] -0.143 | [4] 0.089 | [6] -0.025 | [7] 0.321 | [8] 0.165 | [9] 0.166 | [10] 0.137

COPS9 (UniProt Q8WXC6)
Chain of UniProt Q8WXC6 (Q8WXC6 whole entry, looked up): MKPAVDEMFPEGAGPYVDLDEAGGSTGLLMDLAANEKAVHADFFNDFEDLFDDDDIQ
inactive: [2] -0.075 | [5] 0.062 | [6] -0.197

CSNK2A1, A0A2R8Y4D6
inactive: [2] 0.107 | [5] -0.325

CSNK1G3 isoform 4 (UniProt Q9Y6M4)
inactive: [2] -0.238 | [5] 0.111

DLGAP5 isoform 3 (UniProt Q15398)
inactive: [3] 0.281 | [7] -0.165 | [8] -0.03 | [9] 0.165

CHFR (UniProt Q96EP1)
inactive: [1] -0.252 | [2] 0.063 | [4] -0.013 | [5] 0.043 | [6] 0.052 | [9] 0.052 | [10] 0.033
